Screening data (PubChem)
This is a sample that favours compounds with a hit; in the whole collection about 1.7% have one here.
hERG WT inh = qHTS for Inhibitors of KCHN2 3.1: Wildtype qHTS. actives 0.37% (n = 340,000). AID 720551, 2013. activity change, % at 1.84 µM. U2OS, BacMam KCNH2, thallium flux FluxOr; stronger effect = lower value. Voltage-gated inwardly rectifying potassium channel KCNH2 (Homo sapiens), Q12809;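 active = maximum activity change below -70%; inconclusive = maximum activity change between -70% and -50%; inactive = maximum activity change above -50%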; also: % is scaled to controls: 0 for no effect and ±100 for the full control effect
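U2OS cells were transduced with wild-type KCNH2 virus (2.03 x 10^8 / mL) for 4 h at room temperature, then cultured overnight at 37 C. Thallium flux was read with FluxOr dye. Rate constants were normalized to DMSO controls.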
TRPML1 blocker = qHTS for Inhibitors of the Human Mucolipin Transient Receptor Potential 1 (TRPML1). AID 624415, 2012. actives 0.02% (n = 390,000). activity change, negative = inhibition, % (concentration not given with the values). Mucolipin-1 (Homo sapiens), Q9GZU1. TRPML1-inducible cells, Ca2+ dye fluorescence, FDSS; stronger effect = lower value; inhibition of EC80 agonist-evoked calcium signal; in the data active = activity change below about -50%; inconclusive = between about -30% and that limit;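 also: stimulus is agonist 54-4 at its EC80 concentration; % is scaled to controls: 0 for no effect and ±100 for the full control effect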
Target sequence (Q9GZU1 whole entry, looked up): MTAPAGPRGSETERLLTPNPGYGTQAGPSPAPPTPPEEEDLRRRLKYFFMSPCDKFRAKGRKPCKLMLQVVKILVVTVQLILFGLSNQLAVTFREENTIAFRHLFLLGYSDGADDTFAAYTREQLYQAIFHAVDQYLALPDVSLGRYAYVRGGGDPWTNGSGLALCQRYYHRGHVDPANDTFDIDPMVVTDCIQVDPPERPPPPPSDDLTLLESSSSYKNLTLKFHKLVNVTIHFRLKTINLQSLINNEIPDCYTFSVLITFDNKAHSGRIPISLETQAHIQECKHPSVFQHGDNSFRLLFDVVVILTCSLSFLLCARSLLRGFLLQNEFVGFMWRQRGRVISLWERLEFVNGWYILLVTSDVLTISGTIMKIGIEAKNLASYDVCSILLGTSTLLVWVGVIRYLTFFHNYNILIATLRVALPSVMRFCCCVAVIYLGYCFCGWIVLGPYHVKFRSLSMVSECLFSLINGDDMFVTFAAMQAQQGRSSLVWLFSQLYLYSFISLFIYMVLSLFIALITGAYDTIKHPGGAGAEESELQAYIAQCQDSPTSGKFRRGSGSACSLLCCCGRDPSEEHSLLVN
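TRPML1-DL cells, Tet-induced overnight (~16 h, 37 °C) at 1,500 cells/well, were loaded with Ca8 no-wash dye plus quencher for 45-90 min at room temperature. Compounds were pinned during FDSS kinetic reading; agonist 54-4 at EC80 (4 uM final) then added.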
TRHR PAM = qHTS for Small Molecule Agonists and Allosteric Enhancers of Human TRH Receptor: Primary Screen for Enhancers; Thyrotropin-releasing hormone receptor (Homo sapiens), P34981; TRHR cells, fluo-8 calcium fluorescence, EC20 TRH enhancement; enhancement, % at 2 µM; actives 0.66% (n = 360,000); AID 493056, 2011; in the data active = enhancement above about 30%; also: 0% is about no effect
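TRHR-expressing cells loaded with fluo-8 calcium dye were read kinetically (ex 480/em 530) during compound addition, then stimulated with an EC20 of TRH (10 nM final). Enhancement of the Gq-mediated intracellular calcium response was scored.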
TRHR ag = qHTS for Small Molecule Agonists and Allosteric Enhancers of Human TRH Receptor: Primary Screen for Agonists. activation, % at 2 µM. TRHR cells, calcium flux fluo-8, FDSS agonist mode. AID 493084, 2011. actives 0.18% (n = 360,000). Thyrotropin-releasing hormone receptor (Homo sapiens), P34981; in the data active = activation above about 30%; also: 0% is about no effect
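TRHR-expressing cells loaded with fluo-8 calcium dye; 23 nL library compound pin-transferred, kinetic FDSS fluorescence (Ex 480/Em 530) recorded about 180 s for agonist-induced calcium release, before a 10 nM TRH EC20 addition for potentiator mode.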
KCNH2 3.1 inh = qHTS for Inhibitors of KCHN2 3.1: Mutant qHTS; U2OS KCNH2 3.1, thallium flux FluxOr; stronger effect = lower value; AID 720553, 2013; actives 0.95% (n = 340,000); activity change, % (tested at about 1.8 µM);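 active = maximum activity change below -70%; inconclusive = maximum activity change from -70% to -50%; inactive = maximum activity change above -50%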;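 also: thallium influx rate constant from kinetic fluorescence after stimulation buffer; % is scaled to controls: 0 for no effect and ±100 for the full control effect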
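Thallium flux read-out: FluxOr dye with Red40 quencher in HBSS/HEPES, 45 min at RT. Rate constants from kinetic reads were normalized to positive and negative DMSO controls. Cells: U2OS virally expressing the 3.1 isoform.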
TRPML1 ag = qHTS for Agonists of the Human Mucolipin Transient Receptor Potential 1 (TRPML1); TRPML1-expressing cells, Ca2+ dye fluorescence, FDSS; activation, % (no concentration beside the values); actives 0.12% (n = 410,000); in the data active = activation above about 50%; inconclusive = mostly about 30% to 49%; also: 0% is about no effect
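In this qHTS format, compounds were pin-transferred onto Ca8-dye-loaded TRPML1-DL cells induced with Tet overnight, and intracellular Ca2+ fluorescence was recorded kinetically for 110 s after a 10 s baseline. A subsequent 4uM final 54-4 (EC80) addition followed by a second 110 s read served as the antagonist phase.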
* marks the source's active call; other numbers are inactive results; u = inconclusive; x = not tested or not shown; ! = not confirmed by another sample.

SMILES	hERG WT inh	TRPML1 blocker	TRHR PAM	TRHR ag	KCNH2 3.1 inh	TRPML1 ag
Cc1ccccc1C1CC(c2ccc(F)cc2)Nc2nc(N)nn21 (centres undefined)	-0.1	-7.7	-1.7	0.4	-5.5	0.3
COc1ccc([C@H]2CN(c3ccc(OC)cc3)C(=O)[C@@H]2CC(=O)Nc2ccc(Br)cc2)cc1	-3.5	0.8	x	x	-15.4	0.3
COC(=O)C(C(=O)OC)C(C(C)C)C(C(=O)OC)C(=O)OC	1.1	-10.6	39.8*	0.4	-0.5	-0.8
CC(C)OC(=O)c1cccc(-c2ccc(C=O)o2)c1	-1.5	7.1	35.5*	0.4	3.7	0.2
Nc1nc2ccc([N+](=O)[O-])cc2[nH]1	2.6	-4.2	3.0	1.0	2.1	-0.4
C(=C\c1ccco1)/C1=NN(c2ccccc2)C(c2ccco2)C1 (centres undefined)	0.5	5.0	-2.4	10.1	-6.6	1.4
N#CCc1nc2ccc(S(=O)(=O)N3CCOCC3)cc2s1	-4.9	-25.1	2.0	34.9*	-17.7	-0.6
CCCCN(Cc1ccco1)S(=O)(=O)c1csc(C(N)=O)c1	-159.1*	-3.5	0.0	-1.1	-182.1*	-0.7
CCCOc1ccc(N2C(=O)CC(N3CCN(c4ccc([N+](=O)[O-])cc4)CC3)C2=O)cc1 (centres undefined)	-16.1	12.1	-2.6	0.4	u	-0.7
c1ccc2c(c1)oc1c(NCC3CCCO3)ncnc12 (centres undefined)	-6.0	-1.1	36.9*	0.0	-2.2	-0.5
COc1ccc(/C=C2/SC(=S)N(Cc3ccccc3)C2=O)cc1O	-6.3	x	-7.3	-0.7	-4.3	x
Cn1c(N2CCN(C(=O)Nc3ccc(C(F)(F)F)cc3)CC2)nc2ccccc21	-82.3*	0.6	0.5	-0.5	-74.4*	5.9
CN1C(=O)Cc2cc(S(=O)(=O)NCCc3ccc(Cl)cc3)ccc21	-6.6	25.9	39.6*!	0.6	1.8	0.6
Cc1cc(C)cc(OCC(=O)Nc2nc3c(s2)CC(C(C)(C)C)CC3)c1 (centres undefined)	x	-8.5	1.0	-1.2	x	u
COc1cc2c(NC3CCN(C(C)C)CC3)nc(N3CCCN(C)CC3)nc2cc1OCCCN1CCCC1	x	x	x	x	x	0.1
COc1cccc(/C=C/C(=O)OCC(=O)c2ccc(Br)cc2)c1	-5.1	2.5	x	x	0.7	1.1
Cn1c(SCC(=O)NCc2ccco2)nnc1-c1ccccc1	-0.6	28.9	0.1	0.4	2.4	-0.4
CC(=O)N1CCCC(N2CCN(c3cccc(C(F)(F)F)c3)CC2)C1 (centres undefined)	-11.1	3.8	3.6	-0.6	-3.5	1.0
S=C(NCc1ccccc1)Nc1ccncc1	17.9	-10.3	0.7	0.5	-9.2	0.3
COc1ccc(C(CNC(=O)c2cccc(S(=O)(=O)N3CCCc4ccccc43)c2)N(C)C)cc1 (centres undefined)	-18.3	30.5	x	x	-73.6*	2.2
C=CCn1c2[n+](c3ccccc3c1=O)CCCCC2	12.4	20.8	1.8	0.2	-113.2*	2.2
CCN(CC)C(=O)c1sc(NC(=O)c2nc3ncccn3n2)c(C(=O)OC)c1C	x	-19.9	32.0*	-1.2	x	1.0
CC(C)OC(=O)c1ccc(COC(=O)c2cccc(-c3nnc(-c4ccccc4)o3)c2)cc1	4.4	7.4	3.7	0.4	15.3	0.6
COCCNC(=O)CCN1C(=O)c2cccnc2Oc2ccc(C)cc21	x	12.4	10.3	-0.1	x	1.4
Cc1cc(Nc2ccc(F)cc2)nc(-n2nc(C)cc2C)n1	x	-15.5	3.0	0.2	x	-1.0
SMILES	hERG WT inh	TRPML1 blocker	TRHR PAM	TRHR ag	KCNH2 3.1 inh	TRPML1 ag
Cc1cc(S(=O)(=O)Nc2nc(CN3CCOCC3)nc3sc4c(c23)CCC4)cc(C)c1C	-6.6	-2.0	14.3	0.2	-0.4	-0.4
CCN(CC)S(=O)(=O)c1cccc(C(=O)N[C@H](C(=O)O)C(C)C)c1	-170.4*	7.9	3.7	0.9	-3.2	0.5
C=C[C@@H]1c2ccccc2N(S(=O)(=O)c2ccc(C)cc2)[C@H](c2ccc(C(F)(F)F)cc2)C1(C#N)C#N	x	-11.0	-0.5	0.2	x	24.8
COc1ccc(F)cc1C(=O)C1CCCN(Cc2cccn2-c2ccccn2)C1 (centres undefined)	-70.9*	50.0	-6.9	0.0	-85.9*	0.6
COC(=O)Cn1cnc(C(=O)Nc2ccc(C)c(C)c2)n1	-5.0	4.9	x	x	-72.9*	-0.5
Cc1nc2c(c(=O)c3ccccc3n2C)c(=O)n1C1CCCCCC1	-7.5	7.9	-5.6	32.8*	3.3	u
CC(C=NNc1ccc([N+](=O)[O-])cn1)=Cc1ccccc1	7.1	-2.9	x	x	15.2	1.0
CCOC(=O)C1(CCOc2ccccc2)CCN(CC2CC2)CC1	12.7	-7.9	-5.3	0.1	-19.9	-0.7
N#CC(CCc1ccccc1[N+](=O)[O-])(CCc1ccccc1[N+](=O)[O-])C(N)=O	u	19.6	x	x	-121.0*	1.5
O=C1C2C(c3ccccc3)CC=CC2C(c2cccc([N+](=O)[O-])c2)N1Cc1ccccc1 (centres undefined)	x	26.2	x	x	x	0.9
COc1ccc(S(=O)(=O)Nc2ccc3cn[nH]c3c2)cc1C	-0.8	6.1	39.3*	-0.3	6.5	1.9
CCOc1ccc(CNc2ccc3c(c2)ncn3C)cc1	-6.5	5.5	8.0	-0.9	5.7	-1.0
O=C(NCCCN1CCN(Cc2ccccc2Cl)CC1)Nc1ccccc1	16.2	3.3	1.8	-0.9	x	2.3
O=c1oc(C2(O)CCCCC2)cc2ccc(/C=C/c3ccc(F)cc3)cc12	6.0	38.7	2.9	0.6	-45.0	1.5
O=C(CCCc1ccccc1)Nc1ccnn1C1CCN(Cc2ccccc2)CC1	4.2	-8.3	-5.6	3.4	-31.3	0.7
CNC(=O)c1c(NC(=O)c2ccc(S(=O)(=O)N(C)c3ccccc3)cc2)sc2c1CCN(C(C)C)C2	-15.8	3.2	3.5	61.6*	-12.8	7.3
C/C(=N/NC(=O)Nc1ccccc1)c1ccc(C)cc1	-5.3	37.2	32.7*	0.0	0.8	1.2
CCOC(=O)c1ccc2c(c1)N(CC(=O)N1CCCC1)C(=O)C(C)(C)O2	4.3	-7.0	35.7*	-0.3	1.5	1.0
